An excerpt weighted towards active compounds, which were near 2.1% of everything screened.
CCHF vOTU inh-1 – blocks the CCHF virus ovarian tumor domain protease. CCHFV vOTU protease, Pep-AMC fluorescence. inhibition, % at 11.5 µM. actives 0.55% (n = 370,000). AID 651958
PrP 5UTR inh – inhibition of PrP 5' UTR reporter expression; cell-based PrP 5' UTR mRNA reporter, plate reader; inhibition, % (test concentration not listed); actives 0.35% (n = 340,000); AID 488862; in the data active = inhibition above about 52%
Sa RN4220 lethal – S. aureus RN4220 growth inhibition | OD600, 16 h | inhibition, % (test concentration not listed) | actives 0.33% (n = 330,000); in the data active = inhibition above about 85%
PfHsp40 rescue – restores yeast growth despite PfHsp40 toxicity. S. cerevisiae expressing PfHsp40, growth rescue, ATP luminescence. growth rescue, % at 12.5 µM. actives 0.68% (n = 340,000). AID 504582; in the data active = growth rescue above about 28%, passing the limit was not always enough;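 also: yeast W303a lacking pdr1 and pdr3 grown in galactose medium; growth measured after three days at 30 °C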
Sa ugtP lethal – growth inhibition of S. aureus ugtP deletion strain. growth inhibition, % (no concentration beside the values). S. aureus RN4220 ugtP deletion, OD600 growth, 16 h. AID 1259309. actives 0.54% (n = 330,000); in the data active = growth inhibition above about 68%
PrPC surface inh – reduces human prion protein on the cell surface; actives 0.43% (n = 370,000); cell surface PrPC, TR-FRET read-out; inhibition, % at 13.8 µM; AID 720596; in the data active = inhibition above about 24%
CCHF vOTU inh-2 – CCHFV vOTU protease inhibition, confirmation | Recombinant CCHFV vOTU, Pep-AMC fluorescence | inhibition, % at 11.5 µM | shares compounds with CCHF vOTU inh-1 | actives 17% (n = 1,900)
Numbers stand for hits; 0 = inactive; - = not tested or not shown. Rule as the data show it, unless noted: active = inhibition above about 30%; inactive = the rest.

SMILES	CCHF vOTU inh-1	PrP 5UTR inh	Sa RN4220 lethal	PfHsp40 rescue	Sa ugtP lethal	PrPC surface inh	CCHF vOTU inh-2
O=C(CCC(=O)Nc1ccc(F)cc1)NN=Cc1ccccc1O	-	-	0	-	0	-	-
COCCn1c(SCC(=O)Nc2cccnc2Cl)nc2ccccc2c1=O	30.7	0	0	0	0	0	0
COc1cccc(C(C(=O)NC2CCCC2)N2CCN(c3cc(C)ccc3C)CC2)c1OC (stereo not drawn)	30.3	-	-	-	-	0	0
Cc1cc(C)cc(OCC(=O)NCC2CCCO2)c1 (stereo not drawn)	0	0	0	0	0	0	-
C=COC(=O)CSc1nc(-c2cccs2)ccc1C#N	0	0	0	0	0	0	-
Cc1nc2ccccc2c2oc(C(=O)N3CCC(N4CCCCC4)CC3)cc12	-	0	0	0	0	-	-
COc1cc(C(=O)NN=Cc2sccc2C)cc(OC)c1OC	-	-	0	-	0	-	-
Cc1ccc(C)c(C=NNC(=S)NC(C)C)c1	-	-	0	-	0	-	-
Cc1ccc(C)c(N2CCN(C(C(=O)NC3CCCC3)c3ccco3)CC2)c1 (stereo not drawn)	0	-	-	-	-	0	-
O=C(NN=Cc1cn[nH]c1-c1ccccc1)c1cccs1	-	-	0	-	0	-	-
Cc1ccc(-c2nnc(N3CCC(C)CC3)c3ccccc23)cc1	0	0	0	0	0	0	-
C=CCN1c2ccccc2[C@]23CC(C(=O)OC)N(C(=O)NC4CCCC4)C2=NC(C(=O)OC)=C(C(=O)OC)C13 (stereo partly drawn)	-	-	0	-	0	-	-
CC(C)C(=O)Nc1ccc(C(=O)N/N=C/c2cc(Br)cc(Br)c2O)cc1	32	0	-	0	-	0	0
COc1cc(NCCCNC(C)C)c2nccc(C)c2c1	57	0	0	0	0	0	0
C#CCN1CC(COc2ccccc2)Oc2cccc(Oc3ccc(SC)c(C)c3)c2S1(=O)=O (stereo not drawn)	31	-	-	-	-	0	0
O=C(N=C1SC2CS(=O)(=O)CC2N1c1ccc(Br)cc1Cl)C1CC1 (stereo not drawn)	34	0	0	0	0	0	0
CCCCC[C@@H]1C=C(C(=O)O)[C@H](c2ccc(Cl)cc2)N1S(=O)(=O)c1ccc(C)cc1	31.8	0	-	0	-	0	0
O=C(c1ccc2nc(-c3ccco3)c(-c3ccco3)nc2c1)N1CCN(c2ccccc2)CC1	48	0	0	0	0	0	0
Cc1ccccc1OCC(=O)N1N=C(C(F)(F)F)CC1(O)C(C)(C)C (stereo not drawn)	33.5	0	0	0	0	0	0
O=C1C(Cl)=C(N2CCCCC2)C(=O)C(Cl)=C1c1cnc(N2CCCCC2)s1	-	0	0	0	0	-	-
COc1ccc(S(=O)(=O)N2CCN(Cc3ccc(Cl)cc3)CC2)cc1	33	0	0	0	0	0	0
CN(CCc1ccccc1)C(=O)c1cc(COc2cccc(C(F)(F)F)c2)on1	30	0	0	0	0	0	0
CCCCCCCCN1C(=O)[C@@H](CC(=O)NCCCOCCCC)C[C@@]2(C(=O)OC)C1=C[C@H](COCc1ccccc1)O[C@@H]2C	30.4	-	-	-	-	0	0
CC(=NNC(=O)Nc1ccccc1)c1ccccc1	-	-	0	-	0	-	-
CC1CCC(=O)N(CC(C)CSc2ccccc2)CC1 (stereo not drawn)	-	-	0	-	0	-	-
SMILES	CCHF vOTU inh-1	PrP 5UTR inh	Sa RN4220 lethal	PfHsp40 rescue	Sa ugtP lethal	PrPC surface inh	CCHF vOTU inh-2
COCc1cc(C)nc(NN=Cc2ccc(-c3ccc(Cl)cc3[N+](=O)[O-])o2)c1C#N	-	-	0	-	0	-	-
CC(C)C1OC(CCc2ccccc2)Cc2[nH][nH]c(=O)c21 (stereo not drawn)	33	-	-	-	-	0	0
CC1=NN(c2ccc(Cl)cc2)C(=O)C1C(c1ccccc1O)c1c(C)[nH]n(-c2ccc(Cl)cc2)c1=O (stereo not drawn)	-	0	0	0	0	-	-
COc1ccccc1C(=O)Nc1ccc(NC(=O)C2CCCCC2)nc1	39.4	0	0	0	0	0	0
CCOC(=O)Nc1ccc(C)cc1NC(=O)OCC	0	0	0	0	0	0	-
Nc1c2c3c(sc2nc(=O)n1N)CCCC3	0	0	0	0	0	0	-
Cc1ccc(C)c(-c2nnc(NC(=O)C3=COCCO3)o2)c1	0	0	0	0	0	0	-
Nn1cnnc1N/N=C\c1ccc(-c2ccccc2[N+](=O)[O-])o1	97.3	0	-	0	-	0	0
COC(=O)[C@]12C[C@H](CC(=O)NCc3cccc(C(F)(F)F)c3)C(=O)N(CCC3=CCCCC3)C1=C[C@H](C(C)C)O[C@@H]2C1CC1	33	-	-	-	-	0	0
C=CCC(CC(=O)NCCO)C(=O)NC(COC(=O)C(CC=C)CC(=O)OC(C)(C)C)Cc1c[nH]c2ccccc12 (stereo not drawn)	-	-	0	-	0	-	-
CC1CN(C(C)CO)C(=O)Cc2cc(NC(=O)Nc3ccc(C(F)(F)F)cc3)ccc2OC1CN(C)S(=O)(=O)c1ccc(Cl)cc1 (stereo not drawn)	-	-	0	-	0	-	-
Nc1ccc2cc3ccc(N)cc3nc2c1	52.9	-	-	-	-	0	29.7
CN1/C(=C\C=NO)C(C)(C)c2ccccc21	-	-	0	-	0	-	-
Cc1ccccc1OCC(=O)NNC(=O)C1CCN(c2ncnc3sc(C)c(C)c23)CC1	0	0	0	0	0	0	-
COc1cc(/C=C2\C(=O)N(c3ccc(S(N)(=O)=O)cc3)N=C2C)ccc1OC(=O)c1ccco1	48	0	0	0	0	0	0
C(=NN=C(NN=Cc1cccs1)NN=Cc1cccs1)c1cccs1	33.4	0	0	0	0	0	0
COc1cccc(-c2cc(NC=O)c3ncc(-c4cccc(C(=O)N(C)C)c4)n3c2)c1	31	-	-	-	-	0	0
CC1CCCN(c2ccc(C(=O)NCc3ccc4c(c3)OCO4)cc2[N+](=O)[O-])C1 (stereo not drawn)	31	0	0	0	0	0	0
CCCCn1nc(C(=O)NC(CCSC)c2nc3ccccc3[nH]2)c2ccccc2c1=O (stereo not drawn)	-	-	0	-	0	-	-
COc1ccc(C=Nn2c(C)nnc2C)c(OC)c1	-	-	0	-	0	-	-
O=C(O)CCC(=O)NNC(=O)COc1ccc(Cl)cc1Cl	0	0	0	0	0	0	-
CCOC(=O)[C@]12CCCC=C1N(Cc1ccco1)C(=O)[C@H](CC(=O)NCc1cccs1)C2	0	-	-	-	-	0	-
CCN1C(=O)[C@H]2[C@H]3CN=C(SCC4CC4)N3[C@@](CC)(C(=O)OC)[C@H]2C1=O	0	0	0	0	0	0	-
O=C1NC(Cc2ccc(O)cc2)c2nc3cc(F)c(F)cc3c(=O)n2-c2cc3ccccc3cc21 (stereo not drawn)	29.9	-	-	-	-	0	0
CC1(C)CC(=O)C2=C(C1)c1c(ccc3ccccc13)NC2c1cc([N+](=O)[O-])cc([N+](=O)[O-])c1O (stereo not drawn)	44	0	95	0	90	0	0

Compound activity (PubChem BioAssay)
